# Compounds with a hit are over-represented: about 3.1% of the library has one in this group of screens.
# ABHD5 PLIN5 PPI – inhibitors of human ABHD5-perilipin-5 interaction | Q00G26+Q8WTS1 | Split G. princeps luciferase complementation, luminescence, 4 h | inhibition, % at 4 µM | 360,000 compounds, 0.78% hits;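 active means inhibition above the mean inhibition across every tested compound plus 3 SD, cut at about 22% in these data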;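 further: 0% = DMSO only wells and the 100% control is not disclosed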
# TRPM1 prom inh – reduces MITF-dependent TRPM1 promoter luciferase signal; 330,000 compounds, 0.83% hits; SK-MEL-5 TRPM1 promoter luciferase, 24 h; inhibition, % at 12.5 µM;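 active means mean inhibition across replicates of 60% or more, whatever share of single replicates reaches that level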
# CF NFkB block – inhibitors of cystic fibrosis induced NF-kB. 360,000 compounds, 0.86% hits. inhibition, % at 5 µM. AID 588850. KKLEB NF-kB-GFP reporter, PAF-induced, GFP fluorescence overnight;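 active means at least 50% inhibition at 5 µM, scaled per plate between neutral and stimulator controls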;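 further: PAF is a Pseudomonas aeruginosa culture filtrate used as stimulus; plate controls were PAF-stimulated DMSO wells for no effect and unstimulated DMSO wells for full effect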
# Peg3 promoter – inhibitors of Peg3 promoter | HeLa PEG-Prom luciferase reporter, luminescence, overnight | 360,000 compounds, 1.7% hits | inhibition, % at 20 µM;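 active means inhibition of at least 50% at 20 µM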
# KKLEB tox – counter-screen for CF NF-kB inhibitors: cytotoxicity; KKLEB CF airway cells viability, ATPlite luminescence, overnight; active compounds read low; cells stimulated with P. aeruginosa culture filtrate; AID 602141; 360,000 compounds, 0.36% hits; activity change (cytotoxicity), % at 5 µM;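 active means corrected activity change at or below -50% at 5 µM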
# HIF-2a block – blocks HIF-2a reporter activity; 360,000 compounds, 0.72% hits; 786-0 RCC cells HIF-2a reporter, luciferase luminescence, overnight; inhibition, % at 18.8 µM;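 active means inhibition of the luminescence signal of 40% or more relative to plate controls, in a single-dose primary screen at 18.75 µM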
# Starred values were filed as active, the others as inactive; / = not tested or not shown.
SMILES,ABHD5 PLIN5 PPI,TRPM1 prom inh,CF NFkB block,Peg3 promoter,KKLEB tox,HIF-2a block
CNC(=O)NNC(=O)c1csc(Cc2c(Cl)sc3ccc(Cl)cc23)n1,1.3,1.5,16.8,-10.1,-1.3,8.0
O=[N+]([O-])c1ccc(/C=N/Nc2ncccc2[N+](=O)[O-])s1,0.0,8.5,-5.4,-59.7,-1.1,-65.5
COc1ccc(Cc2c(-c3ccco3)nc3ccc(Cl)cn23)c(C)c1,26.8*,/,39.2,-14.8,-2.8,-6.0
Cc1onc(-c2ccccc2)c1C(=O)N/N=C/c1ccc([N+](=O)[O-])s1,-6.2,64.9*,-14.9,25.3,0.8,24.0
O=C(NCCc1nnc2ccc(NCC3CCCO3)nn12)c1ccccc1 (centres undefined),-4.5,4.7,1.8,8.7,-9.4,13.5
NC(Cc1ccc(C(F)(F)F)cc1)c1csc(NC(=O)NCCc2ccccc2)n1 (centres undefined),1.6,/,35.5,108.7*,-31.8,3.4
Cc1ccc(C(=O)N/C(=C\c2ccc(-c3ccccc3[N+](=O)[O-])o2)C(=O)NCCN(C)C)cc1,-7.8,76.9*,-10.9,-40.2,4.8,-10.4
N#Cc1cc(O)c(-n2nnc3ccccc32)cc1C#N,-9.1,8.2,2.8,1.6,-0.6,11.8
NC(c1ccccc1)c1csc(NC(=O)Nc2ccccc2Oc2ccccc2)n1 (centres undefined),1.4,/,22.6,82.4*,-25.2,-16.4
COc1ccc(CN(C)C(=O)c2cc(-c3ccccc3)nc3ccc(C)cc23)c(OC)c1,6.4,/,12.5,98.5*,-10.0,-35.3
CC(C)C[C@H]1CNC(=S)N1C[C@H]1CCCN1C[C@H](CC(C)C)N1C[C@H](Cc2ccc(O)cc2)N(CC2CCCCCC2)C1=S,5.3,/,36.6,86.7*,-26.2,2.0
COc1ccc(OCc2nnc(SCC(=O)NNC(=O)c3ccc(C)cc3)n2C)cc1,2.2,4.1,-24.0,-10.9,11.6,-1.8
CC(C)C[C@H]1CNC(=S)N1CC1CCCN1C[C@H](CC(C)C)N1C[C@H](Cc2ccc(O)cc2)N(CC2CCCCC2)C1=S (some centres undefined),-10.6,13.2,36.0,78.0*,8.5,-5.1
Cc1c(Br)c(C(F)(F)F)nn1CC(=O)N(C)C1CCCCC1,-2.7,5.0,-2.7,14.1,-6.0,-2.4
Cc1ccc(S(=O)(=O)/N=C2\C=C(Nc3ccc(O)cc3)C(=O)c3ccccc32)cc1,-6.3,98.7*,83.1*,105.3*,-80.2*,70.5*
CCc1nc(Nc2ccc3c(c2)OCO3)c2oc3ccccc3c2n1,-7.5,-18.6,-1.0,-7.5,-8.3,-78.9
CC1=Nc2ccccc2/C1=C/c1sc(=S)n(-c2cccc(C(=O)O)c2)c1O,12.7,-6.9,-23.9,-21.1,-9.2,41.0*
CCS(=O)(=O)c1c([N+](=O)[O-])ncn1C,20.3,8.5,15.9,59.6*,11.6,13.3
C[N+]1=C(/C=C/Nc2ccccc2Cl)C(C)(C)c2ccccc21,-5.3,4.5,-34.7,8.4,-4.1,2.1
CCc1ccc(S(=O)(=O)/N=C2\C=C(Nc3ccc(C(=O)O)cc3)C(=O)c3ccccc32)cc1,-5.4,16.4,90.3*,15.0,-31.3,10.5
O=C(CCCn1c(=S)[nH]c2cc3c(cc2c1=O)OCO3)N1CCN(c2ccccc2)CC1,-0.7,5.0,9.7,14.6,4.1,17.3
CCN1CCN(Cc2ccc(NC(=O)c3ccc(C)c(NC(=O)C4=NN(c5ccccc5)C(=O)C4)c3)cc2C(F)(F)F)CC1,-3.8,10.1,14.6,-34.2,4.7,-13.2
O=C(NCCN1CCOCC1)c1ccc2ccccc2c1,0.8,-24.1,8.1,-38.8,-3.4,-75.0
CCC(CO)[n+]1c(C)cc(/C=C2\Sc3ccccc3N2Cc2ccccc2)cc1C (centres undefined),8.1,81.8*,10.3,62.5*,-6.4,-11.4
Cc1ccc(NC(=O)C2CCN(c3ncnc4sc(C)c(C)c34)CC2)cc1S(=O)(=O)N(C)C,-4.4,13.5,16.6,26.8,-20.1,16.5
SMILES,ABHD5 PLIN5 PPI,TRPM1 prom inh,CF NFkB block,Peg3 promoter,KKLEB tox,HIF-2a block
CSc1ccc(CN(C)C(=O)C2CCN(C(=O)Nc3ccccc3)CC2)cc1,11.2,0.9,17.5,12.7,-6.8,10.6
Cc1ccc(-c2nn(-c3ccccc3)cc2NC(=O)CCl)cc1,-2.6,51.1,25.2,105.1*,-34.5,-76.3
O=C(O)c1ccc(NC2(C(=O)O)CCCC2)cc1,-4.5,-1.0,-25.0,0.2,2.2,7.4
O=C(CCCc1ccccc1)c1ccc2c(c1)OCCO2,-4.9,77.4*,-9.9,87.2*,-56.9*,66.5*
N#CC1=C(N)n2c(s/c(=C\c3ccco3)c2=O)=C(C#N)C1c1ccco1 (centres undefined),23.0*,13.0,-42.7,4.8,5.0,11.5
CCC[C@@H](CN[C@@H](CNC)C(C)C)NCCCCc1ccccc1,-0.6,89.7*,8.9,58.8*,-7.1,-7.3
CC(C)C(CCNC1CCN(C)CC1)c1ccc(Cl)cc1 (centres undefined),13.2,89.8*,15.9,100.1*,-22.8,23.1
Cc1ccc(C(c2cc(Cl)c3cccnc3c2O)N2CCN(C)CC2)cc1 (centres undefined),13.2,10.5,39.3,36.6,-27.8,43.2*
Cc1ccc(-n2cc(CNCCCn3cccn3)c(-c3cccc(C)c3)n2)cc1,12.7,78.9*,17.4,85.0*,-27.1,-31.7
Cc1ccc(S(=O)(=O)/N=C2\C=C(Nc3cccc(C(=O)O)c3)C(=O)c3ccccc32)cc1,8.4,2.6,98.2*,-221.4,-33.1,-2.6
C[C@@H](c1ccccc1)N1C[C@H](COCc2ccccc2)Oc2cc(N3CCC[C@@H]3CO)ccc2S1(=O)=O,-0.7,/,/,/,/,7.6
Cn1c(N)c(C(=O)COC(=O)CNS(=O)(=O)c2cccc(Cl)c2)c(=O)n(C)c1=O,4.4,-11.8,7.2,-1.3,-2.2,19.1
CC(Sc1nnc(C2CC2)n1Cc1ccccc1)C(=O)N1CCNC1=O (centres undefined),-10.1,2.1,-1.0,12.6,-13.9,7.3
O=C(NC(=O)N1CCN(C(c2ccccc2)c2ccccc2)CC1)c1ccccc1,-1.8,-0.7,6.4,5.0,-3.2,15.2
COc1ccc2c(c1)CCc1c(C(=O)NCc3ccc(Cl)cc3)noc1-2,0.8,-5.5,-0.2,15.4,13.0,4.2
CCC(C)(C)NC(=S)Nc1ccc(-c2nc3ccc(C)cc3s2)cc1,-5.9,-32.1,-12.1,-165.2,-5.0,-140.4
COc1ccc(-n2ncc(C(=O)NC3CC3)c2C2CCN(C(=O)OC(C)(C)C)CC2)cc1,2.3,8.9,7.5,17.1,-0.2,5.7
O=[N+]([O-])CC(c1ccc(F)cc1)c1c[nH]c2ccccc12 (centres undefined),-13.9,16.6,12.1,55.0*,-8.5,23.9
CC(=O)N(Nc1ccccc1)c1ccccc1,-3.9,1.2,-4.9,5.4,4.2,8.8
CCOc1cccc(/C=C/c2ccc3cccc(O)c3n2)c1O,1.1,-18.6,-35.0,96.6*,13.5,-243.1
CCn1c(=O)cc(SCC(=O)Nc2ccc(C)cn2)c2ccccc21,6.8,-1.5,49.3,82.7*,7.6,-357.4
